Consider 52 molecules from ChEMBL document CHEMBL3988442, “University of Dundee, Small-Polar-MMV Screening Library” (2021).

Screen size: about 48,000 compounds; about 13,000 (27%) showed an effect of 50% or more. Some of the results follow.

For this test, the system named is Wolbachia pipientis. Briefly: Anti-Wolbachia Cell-Based Screen. The arrangement: scale not given: in the data most compounds retested in dose-response had high values. The test is classed as functional. The settings on record: 5 µM.
For `NCCc1c(-c2ccc(F)cc2)[nH][nH]c1=O`, the “Percent Effect” value turned out to be 105.4%.

Consider `Cl.OC[C@H]1CC[C@]2(CC1)CN(Cc1ccsc1)Cc1ccccc1O2`, for which the “Percent Effect” value turned out to be 114.5%.

As for `Cc1ccc2nc(C)c(C)c(C(=O)N3CCN(c4nccs4)CC3)c2c1`, the “Percent Effect” value was -13.27%.

As to `CC(C)c1noc(C2CCCN2C(=O)Cc2cn3ccsc3n2)n1` (configuration not stated), the “Percent Effect” value is given as 5.125%.

As to `CN(C)Cc1nn(C)c2c1CN(C(=O)Nc1ccc(F)cc1)C2`, the “Percent Effect” value is given as -7.35%.

Consider `Cn1cnc(S(=O)(=O)NCCCN2CCCC2)c1Cl`, for which the “Percent Effect” value stood at 98.8%.

Regarding `CCOC(=O)NC(CNC(=O)c1cccnc1SC)CC(C)C` (configuration not stated), the “Percent Effect” value is -1.757%.

As for `CS(=O)(=O)CCC(=O)NC(Cc1ccccc1)C1CC1` (configuration not stated), the “Percent Effect” value is recorded as 2.067%.

For the molecule `Cc1sc(Br)cc1S(=O)(=O)NCCN.Cl`, the “Percent Effect” value is reported as -12.99%.

In the case of `CN(Cc1ccon1)C(=O)CN1C(=O)OC(C)(C)C1=O`, the “Percent Effect” value was -6.77%.

For the molecule `CCc1c(C)nn(CCNC(=O)c2csc(C)n2)c1C`, the “Percent Effect” value is reported as -30.9%.

For the molecule `Cc1ccc(CC(=O)N2C[C@@H](CN(C)C)[C@@H](CO)C2)cc1C`, the “Percent Effect” value is listed as -3.019%.

On to `O=C(O)C(F)(F)F.c1coc(CN2CCC3(CCOCC3COCC3CC3)CC2)c1` (configuration not stated), for which the “Percent Effect” value was -46.4%.

As for `COCCN1C(=O)CCC12CCCN(c1ncc(F)cn1)CC2` (configuration not stated), the “Percent Effect” value is -9.893%.

Regarding `Cc1c(Cn2cc(Cl)c(N)n2)cnn1C`, the “Percent Effect” value is listed as -4.897%.

Take `CN(C)CCN(C)c1nc(CCc2ccccc2)nc2c1cnn2C`: the “Percent Effect” value is 4.899%.

On to `O=C(NCCn1ccnc1)c1cncc(Br)c1`, for which the “Percent Effect” value was found to be 15.29%.

Consider `CC(=O)N1C[C@@H](F)[C@@H](OCc2nc3cc(C)c(C)cc3[nH]2)C1`, for which the “Percent Effect” value came out at -18.48%.

Regarding `O=C(NC1CC1)[C@@H]1CN(Cc2ccc3c(c2)OCO3)C[C@H]2OCC[C@H]21.O=C(O)C(F)(F)F`, the “Percent Effect” value is on record as -3.513%.

Regarding `CNC(=O)[C@H]1C[C@@H]2CN(C(=O)c3ccsc3)C[C@@H]2N1S(C)(=O)=O`, the “Percent Effect” value worked out at 104.8%.

For `Cc1noc(CN(C)CC2CCN(CCO)CC2)n1`, the “Percent Effect” value is given as 3.042%.

Regarding `Cc1cc2n(n1)CC(CNC1CCN(c3ccccn3)CC1)CN2` (configuration not stated), the “Percent Effect” value was 4.836%.

On to `COCCCN(C)[C@@H]1c2ccccc2C2(CCNCC2)[C@H]1O`, for which the “Percent Effect” value is reported as 9.06%.

In the case of `CC1CN(Cc2ccccn2)CCN1c1ccc2nncn2n1` (configuration not stated), the “Percent Effect” value is given as 99.39%.

As to `Cc1noc(C)c1S(=O)(=O)N(CC(N)=O)CC(C)C`, the “Percent Effect” value was 2.709%.

For the molecule `Cc1noc(-c2ccc(N3CCCC(C(=O)N4CCSCC4)C3)nc2)n1` (configuration not stated), the “Percent Effect” value was -16.11%.

Take `CC(Cc1cn(CCc2nnn[nH]2)nn1)c1ccccc1` (configuration not stated): the “Percent Effect” value came out at 103.4%.

For the molecule `CC(=O)N1CCCC2(C1)CN(c1nncs1)CCO2.O=C(O)C(F)(F)F` (configuration not stated), the “Percent Effect” value was 117%.

Regarding `Cc1nn(CC(=O)Nc2ccc(F)cc2)c(N)c1C#N`, the “Percent Effect” value is given as -10.06%.

Take `CCN1CCN(C)C(=O)C12CCN(Cc1cccc(C)c1)CC2.O=C(O)C(F)(F)F`: the “Percent Effect” value is -18%.

As for `Cc1ccc(CNCC2Cn3nncc3CO2)s1` (configuration not stated), the “Percent Effect” value is reported as 98.39%.

Regarding `CCn1nc(C(=O)N2CCCC(n3cncn3)C2)ccc1=O` (configuration not stated), the “Percent Effect” value turned out to be -5.268%.

Regarding `CCN(CC1=CCN(C)CC1)C(=O)CCOC`, the “Percent Effect” value amounted to 97.45%.

For the molecule `O=C(C1CCCO1)N1CCc2nnc(Cn3cccc3)n2CC1` (configuration not stated), the “Percent Effect” value is on record as -14.83%.

Take `Cc1ccc(CNC(CN2CCN(C)CC2)c2ccccc2)cc1` (configuration not stated): the “Percent Effect” value is on record as 3.62%.

As for `CC(C(=O)NCc1ccnc(N(C)C)c1)n1cncn1` (configuration not stated), the “Percent Effect” value came to -16.73%.

Turning to `O[C@H]1CCN(CC2CCOC2)[C@H]1Cc1ccncc1` (some centres not stated), the “Percent Effect” value was -12.65%.

With `CC(CCN1CCOCC1)NC(=O)c1cccc(C(F)(F)F)c1F` (configuration not stated), the “Percent Effect” value was -6.149%.

With `CC(C)c1nccn1C1CCCN(C(=O)c2ccn(C)c(=O)c2)C1` (configuration not stated), the “Percent Effect” value is -3.204%.

Take `Cc1nc(N2CCOCC2)nc2c1CCN(C(=O)C1(C#N)CC1)CC2`: the “Percent Effect” value is recorded as -22.43%.

In the case of `CNC(=O)C1(CCCc2cccnc2)CCCCN1` (configuration not stated), the “Percent Effect” value was -7.533%.

`O=C1CCCN1CCCC(=O)N1CCCC(Cc2cccnc2)C1` (configuration not stated): the “Percent Effect” value was 77.87%.

As for `C1CCC(OCCN2CCN(CCOC3CCCCC3)CC2)CC1`, the “Percent Effect” value was 16.33%.

On to `COCC(=O)N1CCc2nc(C(=O)N(C)C)sc2CC1`, for which the “Percent Effect” value was -18.32%.

As for `CN(C)CCn1ccc2ccc(NC(=O)c3ccncc3F)cc21`, the “Percent Effect” value is listed as -14.36%.

On to `CC(C)c1nnc(NC(=O)CN2C(=O)c3ccccc3NC2C(C)C)s1` (configuration not stated), for which the “Percent Effect” value turned out to be 94.59%.

In the case of `Cc1nn(C)cc1S(=O)(=O)N[C@@H]1CCC[C@@H](N2CCCC2)[C@@H]1O`, the “Percent Effect” value turned out to be 95.33%.

On to `CN(C)C(=O)N1C[C@@H]2CC[C@H](C1)N(C/C=C/c1ccc(F)cc1)C2`, for which the “Percent Effect” value was determined as 7.662%.

`OC(CN(Cc1ccccc1)Cc1cscn1)c1cccs1` (configuration not stated): the “Percent Effect” value was -27.1%.

On to `CCn1cc(CN2CCCN(C(=O)c3ccn(C)c(=O)c3)CC2)cn1`, for which the “Percent Effect” value was -5.674%.

For `Cc1noc(CCNC(=O)c2ccc(N(C)C)c(F)c2)n1`, the “Percent Effect” value was found to be -15.61%.

For the molecule `Cc1ccc(CCNc2ncc(C)c(-c3ccnn3C)n2)s1`, the “Percent Effect” value is listed as -9.646%.
